{
  "source": "PubChem BioAssay",
  "note": "Values without a mark were called inactive. Active and inactive are the calls of the source.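 How the source made its calls: active means z-score of at least 1.8 in each of two replicates, scored against plate mean and spread of sample wells; inactive means the rest.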",
  "data": [
    {"assay": "viability rescue of complex I mutant cybrids, primary screen, cell-based, galactose medium, ATP luminescence (AID 1645843);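 further: positive z means more ATP and so rescue of galactose-driven cybrid death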", "conditions": "complex I mutant cybrid cells, 72 h, hits give high values", "values": [
      {"compound": "Cc1nsc(NC(=O)N2CCCC(C)(CO)C2)n1", "note": "(stereo not given)", "z-score": -0.515},
      {"compound": "CCn1ncc2[nH]c(-c3cc(F)ccc3-n3cccn3)nc21", "z-score": -0.185},
      {"compound": "CC(C)Oc1ccc(Cl)cc1-c1nnc2ccccn12", "z-score": -0.805},
      {"compound": "COc1ccc2nc(Cn3cnc4sc(C)cc4c3=O)[nH]c2c1", "z-score": 0.395},
      {"compound": "CCCCc1cc(=O)[nH]c(-c2ccc(CN3CCC(F)(F)CC3)cc2)n1", "z-score": 0.255},
      {"compound": "CCC(CC)CN1CCC(N2CCSCC2)CC1", "z-score": -0.55},
      {"compound": "OCCCCCNc1nccc(-c2cnn(-c3ccc(F)cc3)c2)n1", "z-score": -0.895},
      {"compound": "CCCCC(CO)NC(C)CCc1ccc(O)cc1", "note": "(stereo not given)", "z-score": -0.565},
      {"compound": "CCCCCC(=O)N1CCC(n2cc(C3CCCC3)nn2)CC1", "z-score": 0.965},
      {"compound": "CC(C)C1C(=O)N(C)CCN1C(=O)C1(C)CC1", "note": "(stereo not given)", "z-score": -0.54},
      {"compound": "COc1ccc(CN2CCN(c3nccc(-c4c(C)nn(C)c4C)n3)CC2=O)cc1", "z-score": 1.14},
      {"compound": "O=C(O)C1(Oc2cccc(-c3cccc4ncccc34)c2)CCCC1", "z-score": -0.5},
      {"compound": "CC(Oc1ccc2c(c1)OCO2)C(=O)N(Cc1nccn1C)C(C)C", "note": "(stereo not given)", "z-score": -0.22},
      {"compound": "CCc1ncc(C(=O)N2CCCC(Cn3cc(-c4ccccc4)nn3)C2)cn1", "note": "(stereo not given)", "z-score": 0.19},
      {"compound": "CCC(C)C(c1nc(C(C)C)no1)N1Cc2ccccc2C1=O", "note": "(stereo not given)", "z-score": -0.17},
      {"compound": "COc1ccc(N2CCN(C(=O)Nc3nc(C)ns3)CC2(C)C)cc1", "z-score": -0.445},
      {"compound": "O=C(C1CCCCCC1)N1CCC(n2cc(-c3ccsc3)nn2)CC1", "z-score": -0.215},
      {"compound": "CCc1n[nH]c2c1CN(C(=O)c1cc(C)nc3ccc(F)cc13)CC2", "z-score": -0.42},
      {"compound": "Cc1ccccc1C1CCCN(C(=O)c2cc(C(C)C)no2)C1", "note": "(stereo not given)", "z-score": "2.95 (active)"},
      {"compound": "Cc1cc(C)c(CNC(C)CCCC(C)(C)O)c(C)c1CO", "note": "(stereo not given)", "z-score": 0.19},
      {"compound": "COc1ccc(CCC(C)NC2CC(C)(C)NC(C)(C)C2)cc1", "note": "(stereo not given)", "z-score": -0.505},
      {"compound": "COc1ccc(-c2nc(N)nc(Nc3ccc(C)cc3)n2)cc1F", "z-score": -0.745},
      {"compound": "COc1cccc(-n2cc(-c3ccnc(N(C)Cc4cccnc4)n3)cn2)c1", "z-score": 0.62},
      {"compound": "O=C(Cn1ccc(-c2cccnc2)n1)Nc1ccnn1Cc1cccs1", "z-score": -0.545},
      {"compound": "CCc1c(C(=O)N2CCCN(C(C)=O)CC2)csc1C", "z-score": -0.54},
      {"compound": "Cc1nn(C)c(C)c1-c1ccnc(NCCc2nc(-c3ccccn3)no2)n1", "z-score": -0.395},
      {"compound": "C=C1C2(C(=O)N3CCC(c4ccc(F)cc4)C3)CCC(C2)C1(C)C", "note": "(stereo not given)", "z-score": 0.91},
      {"compound": "NC(=O)NCc1cn(C2CCN(C(=O)C3CCCCCC3)CC2)nn1", "z-score": -0.575},
      {"compound": "Cc1cccnc1CC(C)N(C)C(=O)c1cc(-c2cncnc2)nc2c(C)cccc12", "note": "(stereo not given)", "z-score": 1.18},
      {"compound": "O=C(CCn1cnnn1)N1CCc2[nH]nc(-c3ccc4c(c3)OCO4)c2C1", "z-score": 0.465},
      {"compound": "O=C(Nc1n[nH]c(-c2ccco2)n1)N1CCc2c([nH]c3ccccc23)C1", "z-score": -0.135},
      {"compound": "CN1CCN(c2ccc3cc(Cl)ccc3n2)CC1=O", "z-score": -0.56},
      {"compound": "CCCc1cc(C(=O)N2CCCC(Cn3cc(CC(C)C)nn3)C2)n[nH]1", "note": "(stereo not given)", "z-score": 1.21},
      {"compound": "CCCn1nc(NC(=O)Cn2ccc(-c3ccc(F)cc3)n2)c2ccccc21", "z-score": -1.28},
      {"compound": "Cc1nsc(NC(=O)N2CCN(c3ccccc3)CC2C)n1", "note": "(stereo not given)", "z-score": "2.15 (active)"},
      {"compound": "OCC1CCCN(C2CCN(c3ncnc4sccc34)CC2)C1", "note": "(stereo not given)", "z-score": 1},
      {"compound": "COc1ccc(CN[C@@H]2CS(=O)(=O)C[C@H]2O)cc1OCc1ccc(F)cc1", "z-score": -0.735},
      {"compound": "CCC1CN(C(=O)c2cc(-c3cnn(C)c3)nc3c(C)c(C)ccc23)CCO1", "note": "(stereo not given)", "z-score": "3.04 (active)"},
      {"compound": "Cc1ccc2nc(-c3cnc(C(C)(C)C)nc3)cc(C(=O)N(C)C(C)C)c2c1", "z-score": -0.47},
      {"compound": "Cc1cnc(NCCCn2ncc3ccccc32)nc1-c1cnn(C)c1", "z-score": 0.065}
    ]}
  ]
}
